{
  "source": "ChEMBL document CHEMBL1201862",
  "about": "“PubChem BioAssay data set” (2004)",
  "note": "About 2,700 (6.6%) of roughly 41,000 sequences were called active. No stated cut-off is given here; in the data, active = GI50 up to about 1.1 µM and inactive = higher. Not all results are given here. Potency and affinity values are given separately.",
  "data": [
    {"system": "BT-549", "units": {"GI50": "µM"}, "values": [
      {"substance": "[Bis(aminomethyl)tetramethylenesilane]dichloropaltinum(II), CHEMBL2146205", "GI50": 8.85},
      {"substance": "[Bis(aminomethyl)pentamethylenesilane]tetrachloropaltinum(IV), CHEMBL2146204", "GI50": 5.71},
      {"substance": "CISPLATIN, CHEMBL11359", "GI50": 3.73},
      {"substance": "[Bis(aminomethyl)dimethylsilane]tetrachloroplatinum(IV), CHEMBL2146190", "GI50": 16.4},
      {"substance": "[Bis(aminomethyl)tetramethylenesilane]tetrachloropaltinum(IV), CHEMBL2146189", "GI50": 4.99},
      {"substance": "[Bis(aminomethyl)pentamethylenesilane]dichloropaltinum(II), CHEMBL2146202", "GI50": 16.6}
    ]}
  ]
}
